Screening results from PubChem.
TRb SRC2 PPI – disrupts binding of human TR beta to SRC2; TRbeta-SRC2 peptide binding, fluorescence polarization; receptor liganded with 1 µM T3; Potency, µM (titrated, usually from 106 µM), for the others: at the top dose activity change, negative = inhibition, actives largely listed as inhibitors; AID 1469; hit rate 0.065% among 280,000; P10828;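 further: plate controls were bound peptide for no effect and peptide without receptor for full effect; nearly all actives have a fitted effect of over 50% in size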
Target sequence (P10828 whole entry, looked up): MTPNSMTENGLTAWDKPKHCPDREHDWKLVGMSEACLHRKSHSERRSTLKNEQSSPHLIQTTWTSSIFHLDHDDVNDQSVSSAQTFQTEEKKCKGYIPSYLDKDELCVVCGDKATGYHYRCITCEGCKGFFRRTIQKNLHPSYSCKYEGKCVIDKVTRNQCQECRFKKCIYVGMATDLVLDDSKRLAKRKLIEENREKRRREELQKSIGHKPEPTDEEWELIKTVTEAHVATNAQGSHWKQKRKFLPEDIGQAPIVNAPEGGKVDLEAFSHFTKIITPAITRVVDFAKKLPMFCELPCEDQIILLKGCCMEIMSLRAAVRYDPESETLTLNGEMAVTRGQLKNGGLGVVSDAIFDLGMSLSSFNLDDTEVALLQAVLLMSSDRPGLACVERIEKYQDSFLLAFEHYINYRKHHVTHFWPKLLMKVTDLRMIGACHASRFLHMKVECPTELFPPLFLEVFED
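Fluorescence polarization of 20 nM Texas Red SRC2 peptide with 0.6 uM human TRb ligand-binding domain, in Tris buffer with 1uM T3 and 5% DMSO. Incubated 5 hr ambient; normalized to unbound and bound controls.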
TexasRed fluor – alters Texas Red total fluorescence, flagging assay interference; TRb/SRC2 Texas Red total fluorescence interference; Potency, µM (doses to about 106 µM), for the others: top-dose fluorescence change, negative = quenching; hit rate 0.29% among 280,000; active means well fitted curve in either direction with a large enough effect; inconclusive means small, poorly fitted or top-dose-only effect
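Human TRb ligand-binding domain at 0.6 uM with 20 nM Texas Red SRC2 peptide in Tris buffer containing 1 uM T3 and 5% DMSO, incubated with compound 5 h at ambient temperature. Total fluorescence (555/632 nm) calculated as parallel + 2 × perpendicular.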
Tau fibril ThT – inhibitors of human tau fibril formation, thioflavin T binding. recombinant tau K18 P301L, heparin-induced fibrillization, ThT fluorescence. hit rate 2.1% among 270,000. P10636. Potency, µM (highest dose often 57.4 µM), for inactives: top-dose activity, negative = inhibition, actives largely listed as inhibitors; further: nearly all actives have a fitted effect of over 55% in size
Target sequence (P10636 561-689 P618L limits assumed): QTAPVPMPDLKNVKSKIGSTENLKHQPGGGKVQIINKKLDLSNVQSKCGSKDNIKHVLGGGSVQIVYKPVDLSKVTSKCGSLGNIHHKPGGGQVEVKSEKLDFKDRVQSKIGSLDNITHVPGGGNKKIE
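K18 P301L tau (15 uM + 0.24 uM Alexa 594-tagged), heparin 20 uM, NaOAc pH 7, 6 h 37 C; ThT 30 uM, 1 h RT, ex 450/em 510 nm.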
Tau FP inhib – blocks human tau fibril formation measured by polarization; P10636; K18 P301L tau heparin fibrillization, Alexa594 FP, 6 h; Potency, µM (top dose mostly 57.7 µM), for inactives: top-dose activity, negative = inhibition, hits mostly inhibitors; hit rate 0.39% among 280,000; AID 1468; further: nearly all actives have a fitted effect of over 55% in size
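Heparin (20 uM) drove fibril formation of recombinant tau K18 P301L, 15 uM unlabeled with 0.24 uM Alexa 594 label, for 6 hr at 37 C in 100 mM sodium acetate pH 7. Fluorescence polarization (555/632 nm) read 1 hr after 30 uM ThT.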
Tau fluor counter – counter-screen for tau fibril formation inhibitors; hit rate 0.93% among 280,000; tau K18 P301L (four-repeat tau fragment) Alexa594 fluorescence, heparin fibrillization; Potency, µM (series often up to 57.7 µM), for the others: at the top dose activity change, negative = decrease; further: nearly all actives have a fitted effect of over 55% in size
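Human K18 P301L tau (15 uM unlabeled plus 0.24 uM Alexa 594-labeled, final) in 100 mM sodium acetate pH 7 was mixed with compound and 20 uM heparin and incubated 6 hr at 37 C.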
Numbers without * were called inactive; u = inconclusive; x = no result given; [ ] = dose if it differs, or a comment. This is a sample that favours compounds with a hit; in the whole collection about 3% have one here. Unless noted, the call rests on the fitted dose curve; in most records, active means well fitted curve in the direction sought with a large enough effect; inconclusive means small, poorly fitted or top-dose-only effect, or another doubt; inactive means no such curve, though single readings can be large; an effect the other way counts as inactive or inconclusive. Unless noted, on the % scale 0 is the no-effect control and ±100 the full control effect; potency means the concentration at half of the fitted maximal effect.

SMILES	TRb SRC2 PPI	TexasRed fluor	Tau fibril ThT	Tau FP inhib	Tau fluor counter
Cc1ccc(C(=O)Nc2ccc(N3CCCC3)cc2)cc1	3.5%	-1.6%	u	7.8%	-19.4%
Cc1ccc(CNC(=O)CC2Oc3ccccc3NC2=O)cc1 (configuration not stated)	-3.3%	-0.6%	-1.6%	-4.1%	-5.4%
CC12CCC(/C(=N/O)C1=O)C2(C)C (configuration not stated)	-0.4%	-0.6%	x	x	x
COc1ccc2c(c1)O[C@@H](c1cccc(C(F)(F)F)c1)[C@H](OC(=O)NCCOc1ccccc1)C2=O	7.0%	-0.6%	-9.1%	-0.4%	-16.0%
COC(=O)c1ccccc1NC(=O)/C=C/c1ccco1	u	3.16µM*[quencher]	0.9%	4.1%	-3.7%
Cc1[nH]c2ccc(F)cc2c1CCN(Cc1ccco1)C(=S)NC(C)(C)C	-0.7%	-0.7%	-6.0%	-4.2%	-16.5%
COc1ccc(-c2c(N)nnc3c2[nH]c2ccccc23)cc1OC	2.5%	1.3%	u	-11.7%	-24.2%
CCOc1ccc(NC(=S)N(CCc2c(C)[nH]c3ccccc23)Cc2ccco2)cc1	-0.4%	-2.9%	u	u	12.6µM*[quencher]
CC(=O)Nc1ccc(S(=O)(=O)N2CCN(c3ccc(C)c(C)c3)CC2)cc1	3.1%	2.9%	-8.4%	-8.1%	u
C=CCNC(=O)c1ccc([N+](=O)[O-])c(Cl)c1	-0.8%	-2.0%	6.0%	8.2%	3.4%
Oc1ccc(NCc2ccc(OCc3ccccc3Cl)cc2)cc1	-1.1%[11.2 µM]	-2.5%[11.2 µM]	14.1µM*	u	7.94µM*[quencher]
COc1cccc(CN2C(=O)c3ccccc3Sc3ccc(C(=O)NCc4ccccc4)cc32)c1	1.7%	0.6%	3.6%	-13.5%	-21.4%
O=C(/C=C/c1ccc(Cl)cc1)N1CCN(c2ccc(Cl)cc2[N+](=O)[O-])CC1	10.4%	1.3%	7.94µM*	1.8%	-19.8%
COC(=O)c1ccc(C2c3c(oc4ccccc4c3=O)C(=O)N2c2nc(C)c(C(=O)OC)s2)cc1 (configuration not stated)	6.2%	u	-4.0%	-4.8%	-13.4%
CCOc1ccc(NC(=O)N2CCN(c3nnc(C)c4c(C)n(-c5ccccc5)nc34)CC2)cc1	-12.3%	0.0005µM*[quencher]	-2.5%	-0.7%	0.4%
CCOC(=O)C1=NN(c2ccccc2)C(=O)/C1=C\c1ccc(N(C)C)cc1	1.0%	-2.9%	u	3.4%	-28.9%
CCOC(=O)c1c(C)[nH]c(CCC(=O)NCc2cccc(OC)c2)c1C	-5.2%	-0.4%	-3.7%	-1.9%	-4.4%
CCOc1cc(C(=O)Nc2ccc3nc(Nc4cccc(Cl)c4)cc(C)c3c2)cc(OCC)c1OCC	5.1%	4.1%	u	-6.8%	2.24µM*[quencher]
CCOc1ccccc1NC(=O)CN(CCc1ccccc1)S(=O)(=O)c1ccc(C)cc1	-12.1%	0.0316µM*[quencher]	2.7%	6.6%	-9.5%
Cc1ccc(CNC(=O)C2CCCN(S(=O)(=O)c3ccc4c(ccn4C)c3)C2)cc1 (configuration not stated)	-1.2%	0.4%	-4.1%	-7.5%	-19.1%
Cc1cc(Nc2cccc(C(F)(F)F)c2)nc2ccc(NC(=O)c3cncc(Br)c3)cc12	12.4%	3.1%	u	-7.5%	5.01µM*[quencher]
CCN1C(=O)/C(=C2\C=Cc3ccccc3N2CC)SC1=S	-6.7%	-0.1%	6.31µM*	12.5%	u
COc1c(O)c(O)cc2c1oc1c3cc(C)ccc3oc(=O)c21	9.9%	u	8.91µM*	u	10µM*[quencher]
COc1ccc(NC(=O)c2cc3ccc4c5ccccc5[nH]c4c3cc2O)cc1	-4.9%	-2.7%	2.24µM*	10.0%	3.16µM*[quencher]
O=C(Nc1ccc(F)cc1)Nc1ccc(N2CCOCC2)c2nonc12	-11.1%	3.5%	2.82µM*	13.8%	-22.7%
SMILES	TRb SRC2 PPI	TexasRed fluor	Tau fibril ThT	Tau FP inhib	Tau fluor counter
COc1ccccc1CNc1ccc(-c2nc(-c3cccnc3)no2)cc1[N+](=O)[O-]	-2.0%	-2.5%	-0.7%	-12.7%	-6.6%
Cc1ccc2oc(=O)c3cc(C(=O)Nc4cccc(C#N)c4)sc3c2c1	-0.4%	-0.3%	0.8%	-5.2%	-5.8%
COc1cccc(NC(=O)c2cc3c(-c4ccc(Cl)cc4)nn(C)c3s2)c1	-7.8%	-0.6%	1.4%	15.8µM*	u
CCOC(=O)OCC1OC(C#Cc2ccc(Br)cc2)C=CC1OC(=O)OCC (configuration not stated)	4.4%[11.2 µM]	-1.1%[11.2 µM]	-17.7%[11.5 µM]	0.7%[11.6 µM]	-11.2%[11.6 µM]
O=c1[nH][nH]c(-c2ccccc2O)c1C(C[N+](=O)[O-])c1ccc(Cl)cc1Cl (configuration not stated)	-1.3%	-0.4%	-17.5%	0.0%	-29.8%
COc1ccc(OC)c(/C=N/N(C)c2ccccc2)c1	-9.0%	-2.7%	12.6µM*	5.5%	11.2µM*[quencher]
CC(=O)C1=C(O)C(=O)N(CCCN2CCOCC2)C1c1ccccc1[N+](=O)[O-] (configuration not stated)	-3.1%	0.8%	25.1µM*	u	u
Cc1ccc(C)c(NC(=O)CN(CCc2ccccc2)S(=O)(=O)c2ccccc2)c1	-1.6%	1.6%	-2.5%	-1.8%	-16.9%
COc1ccc(Br)cc1CNc1ccc2[nH]c(=O)[nH]c2c1	1.1%	-4.8%	u	11.1%	-23.8%
CCN1CCN(c2cc(C)c3cc(NC(=O)c4cccs4)ccc3n2)CC1	4.6%	-4.8%	u	12.5%	u
Cc1cc(Nc2cccc(Cl)c2)nc2ccc(NC(=O)c3cncc(Br)c3)cc12	5.0%	-7.1%	u	-11.2%	6.31µM*[quencher]
C=CCn1c(O)c(N=NC(=S)Nc2cccc(C)c2)c2ccccc21	-10.0%	-4.0%	-0.8%	5.3%	-9.0%
COc1ccc(OC)c(C2CC(=O)N3CN(c4ccccc4F)CSC3=C2C#N)c1 (configuration not stated)	1.3%	-1.2%	28.2µM*	25.1µM*	-22.7%
NC(=O)COC(=O)c1cc(-c2ccco2)nc2ccccc12	-4.2%	-1.8%	u	u	-26.9%
CCS(=O)(=O)c1ncc(Cl)c(C(=O)Nc2c(C(=O)Nc3cccc(C)c3)oc3ccccc23)n1	-1.3%	4.6%	3.98µM*	-11.4%	u
CCN(CC)c1ccc(NC(=O)CN2CCN(CC(=O)Nc3ccc(F)cc3)CC2)cc1	4.8%	0.1%	-6.2%	16.6%	-16.8%
CCOC(=O)c1c(C)[nH]c(N=Nc2ccc(C)cc2)c1C	-9.0%	-4.5%	7.94µM*	22.1%	u
Cc1cccc(CCNC(=O)c2c[nH]c3ccc(S(=O)(=O)Nc4ccccc4F)cc3c2=O)c1	-19.6%	u	13.7%	7.08µM*	u
COC(=O)c1c(-c2cccs2)csc1NC(=O)c1ccc(Br)cc1	-8.6%	u	15.8µM*	u	-23.8%
CN(C)c1ccc(N=Nc2ccccc2C(=O)OCC(=O)Nc2ccccc2C(F)(F)F)cc1	0.2%	-0.3%	5.01µM*	u	u
Cc1ccc(/C=C2\SC(=S)N(/N=C/c3cc([N+](=O)[O-])ccc3O)C2=O)o1	-5.8%	-10.7%	17.8µM*	u	u
CCOC(=O)C1=C(C)c2ccccc2OC1(CC)C(=O)OCC (configuration not stated)	0.5%	-2.1%	-14.0%[81.4 µM]	8.9%[81.3 µM]	-13.3%[81.3 µM]
COc1ccc(C2Nc3cccc4cccc(c34)N2)cc1	7.2%	-2.1%	15.8µM*	-14.8%	u
COc1ccc(C2C(C#N)=C(N)Oc3cc4c(cc32)OCO4)cc1 (configuration not stated)	5.8%	-0.8%	-13.6%	8.8%	-24.0%
CC1=C(c2ccc(Cl)cc2)S(=O)(=O)N=C1N1CCN(c2cccc(C)c2)C(C)C1 (configuration not stated)	0.0%	-1.7%	u	12.0%	-16.5%
CCCCOC(=O)c1ccc(NC(=O)/C=C/c2cccs2)cc1	-3.5%	2.2%	13.8%	14.1µM*	u
CC(C)C(=O)N[C@@H]1CCCN1C(=O)/C=C\c1ccccc1	-3.1%[11.2 µM]	-2.7%[11.2 µM]	-15.0%[11.5 µM]	-4.9%[11.6 µM]	-13.6%[11.6 µM]
O=C1c2ccccc2C(=O)N1/N=C/c1ccc(O)c(O)c1O	3.0%	u	3.98µM*	6.31µM*	u
